About 7,900 targets were measured; listed, in parts, are those with a hit and a random draw of the rest. About 0.6% of all pairs of compound and target were hits.

Chain of UniProt P52655 (P52655 whole entry, looked up): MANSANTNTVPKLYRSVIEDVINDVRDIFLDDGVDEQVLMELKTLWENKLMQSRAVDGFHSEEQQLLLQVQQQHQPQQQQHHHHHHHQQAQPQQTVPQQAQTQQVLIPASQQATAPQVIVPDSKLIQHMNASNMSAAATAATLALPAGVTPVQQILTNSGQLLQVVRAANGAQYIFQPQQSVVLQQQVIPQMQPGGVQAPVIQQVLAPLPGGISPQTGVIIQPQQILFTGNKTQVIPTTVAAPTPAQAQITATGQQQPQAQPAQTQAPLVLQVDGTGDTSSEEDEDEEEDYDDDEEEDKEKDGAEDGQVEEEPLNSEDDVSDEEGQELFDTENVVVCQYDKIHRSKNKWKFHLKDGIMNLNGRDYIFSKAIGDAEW
Chain of UniProt Q9UK99 (Q9UK99 whole entry, looked up): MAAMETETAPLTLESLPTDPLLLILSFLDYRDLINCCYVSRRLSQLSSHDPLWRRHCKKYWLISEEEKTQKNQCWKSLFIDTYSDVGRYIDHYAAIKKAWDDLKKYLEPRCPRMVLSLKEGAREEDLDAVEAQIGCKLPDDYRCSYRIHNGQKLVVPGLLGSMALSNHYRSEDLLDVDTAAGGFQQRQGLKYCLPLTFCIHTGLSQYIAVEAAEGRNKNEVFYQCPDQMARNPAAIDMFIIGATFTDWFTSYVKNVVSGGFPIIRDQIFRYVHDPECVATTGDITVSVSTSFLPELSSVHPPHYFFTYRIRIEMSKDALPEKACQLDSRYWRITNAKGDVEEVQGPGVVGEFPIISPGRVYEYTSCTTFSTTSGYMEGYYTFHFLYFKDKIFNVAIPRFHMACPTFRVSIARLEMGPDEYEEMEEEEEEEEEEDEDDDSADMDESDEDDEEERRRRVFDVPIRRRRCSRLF
Chain of UniProt Q9ULT8 (Q9ULT8 whole entry, looked up): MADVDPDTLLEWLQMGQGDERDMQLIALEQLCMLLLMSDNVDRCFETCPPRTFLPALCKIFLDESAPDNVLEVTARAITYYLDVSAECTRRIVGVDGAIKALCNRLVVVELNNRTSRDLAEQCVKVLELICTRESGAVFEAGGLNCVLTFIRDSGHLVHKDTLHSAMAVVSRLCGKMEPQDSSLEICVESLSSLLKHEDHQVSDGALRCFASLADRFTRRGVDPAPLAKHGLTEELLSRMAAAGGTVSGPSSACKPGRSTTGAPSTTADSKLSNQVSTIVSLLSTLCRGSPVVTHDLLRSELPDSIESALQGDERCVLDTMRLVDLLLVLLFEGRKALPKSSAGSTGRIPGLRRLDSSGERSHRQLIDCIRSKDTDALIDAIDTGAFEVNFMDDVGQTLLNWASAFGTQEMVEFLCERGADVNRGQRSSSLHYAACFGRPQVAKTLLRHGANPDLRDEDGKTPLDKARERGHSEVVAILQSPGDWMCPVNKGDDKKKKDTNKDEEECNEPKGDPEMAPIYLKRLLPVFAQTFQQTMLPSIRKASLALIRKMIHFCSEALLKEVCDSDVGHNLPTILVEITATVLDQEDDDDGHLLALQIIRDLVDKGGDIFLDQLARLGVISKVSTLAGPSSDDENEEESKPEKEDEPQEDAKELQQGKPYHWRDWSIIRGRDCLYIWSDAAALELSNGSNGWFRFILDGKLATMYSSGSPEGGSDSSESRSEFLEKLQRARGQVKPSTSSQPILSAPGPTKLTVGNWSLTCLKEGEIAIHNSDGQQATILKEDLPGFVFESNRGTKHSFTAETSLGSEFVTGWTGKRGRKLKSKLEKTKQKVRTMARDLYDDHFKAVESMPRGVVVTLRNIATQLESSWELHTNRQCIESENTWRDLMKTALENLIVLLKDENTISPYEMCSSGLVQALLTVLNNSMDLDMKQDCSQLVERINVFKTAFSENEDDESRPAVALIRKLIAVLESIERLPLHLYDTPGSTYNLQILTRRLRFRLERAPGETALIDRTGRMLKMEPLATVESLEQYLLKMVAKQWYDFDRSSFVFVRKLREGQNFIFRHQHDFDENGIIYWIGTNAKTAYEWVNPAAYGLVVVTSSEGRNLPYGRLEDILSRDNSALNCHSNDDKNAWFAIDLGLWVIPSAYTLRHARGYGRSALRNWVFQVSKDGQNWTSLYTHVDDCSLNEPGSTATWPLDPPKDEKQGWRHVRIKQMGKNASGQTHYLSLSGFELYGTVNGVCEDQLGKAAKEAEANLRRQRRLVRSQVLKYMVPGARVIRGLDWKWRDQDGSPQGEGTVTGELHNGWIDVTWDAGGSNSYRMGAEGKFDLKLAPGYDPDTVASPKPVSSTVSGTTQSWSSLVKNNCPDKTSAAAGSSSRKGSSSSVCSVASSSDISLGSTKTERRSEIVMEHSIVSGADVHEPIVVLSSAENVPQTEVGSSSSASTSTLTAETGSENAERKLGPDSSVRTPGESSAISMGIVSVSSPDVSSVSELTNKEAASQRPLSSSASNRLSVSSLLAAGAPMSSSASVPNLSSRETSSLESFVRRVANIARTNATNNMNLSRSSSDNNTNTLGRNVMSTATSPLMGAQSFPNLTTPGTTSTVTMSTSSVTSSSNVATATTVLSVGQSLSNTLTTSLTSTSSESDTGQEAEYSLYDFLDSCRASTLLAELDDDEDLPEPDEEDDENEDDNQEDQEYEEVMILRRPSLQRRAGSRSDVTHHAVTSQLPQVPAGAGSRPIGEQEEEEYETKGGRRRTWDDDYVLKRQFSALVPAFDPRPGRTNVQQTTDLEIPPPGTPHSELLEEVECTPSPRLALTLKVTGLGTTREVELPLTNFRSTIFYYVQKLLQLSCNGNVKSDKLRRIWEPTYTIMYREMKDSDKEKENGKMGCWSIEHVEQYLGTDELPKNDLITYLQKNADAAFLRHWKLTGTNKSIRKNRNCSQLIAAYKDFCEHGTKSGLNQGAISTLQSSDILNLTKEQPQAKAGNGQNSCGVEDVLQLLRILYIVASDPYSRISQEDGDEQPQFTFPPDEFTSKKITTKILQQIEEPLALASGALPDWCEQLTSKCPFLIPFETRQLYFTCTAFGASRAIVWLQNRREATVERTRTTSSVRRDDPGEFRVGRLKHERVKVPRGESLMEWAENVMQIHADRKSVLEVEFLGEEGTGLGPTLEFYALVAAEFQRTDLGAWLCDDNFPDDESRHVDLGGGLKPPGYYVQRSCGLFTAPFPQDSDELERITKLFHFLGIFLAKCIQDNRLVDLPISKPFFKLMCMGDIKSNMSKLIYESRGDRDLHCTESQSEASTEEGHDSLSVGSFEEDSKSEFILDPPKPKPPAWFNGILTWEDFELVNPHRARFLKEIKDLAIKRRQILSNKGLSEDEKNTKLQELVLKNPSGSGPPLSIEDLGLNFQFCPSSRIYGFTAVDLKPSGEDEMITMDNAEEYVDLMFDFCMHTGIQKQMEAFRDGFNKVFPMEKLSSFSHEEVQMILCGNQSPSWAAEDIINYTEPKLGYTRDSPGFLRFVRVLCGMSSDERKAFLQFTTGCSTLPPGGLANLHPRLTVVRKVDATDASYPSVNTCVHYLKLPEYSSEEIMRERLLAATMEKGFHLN
Chain of UniProt Q92947 (Q92947 whole entry, looked up): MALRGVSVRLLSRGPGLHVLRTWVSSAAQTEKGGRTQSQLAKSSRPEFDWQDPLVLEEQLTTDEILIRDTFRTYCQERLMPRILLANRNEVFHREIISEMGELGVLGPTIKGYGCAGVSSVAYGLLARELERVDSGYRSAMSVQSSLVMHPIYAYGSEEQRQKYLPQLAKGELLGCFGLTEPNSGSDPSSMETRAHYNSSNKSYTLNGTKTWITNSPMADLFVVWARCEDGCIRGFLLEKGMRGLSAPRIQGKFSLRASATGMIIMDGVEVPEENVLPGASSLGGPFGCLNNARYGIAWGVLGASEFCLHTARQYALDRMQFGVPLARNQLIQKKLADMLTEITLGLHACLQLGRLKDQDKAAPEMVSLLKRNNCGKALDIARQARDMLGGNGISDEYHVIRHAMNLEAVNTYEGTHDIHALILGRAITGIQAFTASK
Chain of UniProt P63218 (P63218 whole entry, looked up): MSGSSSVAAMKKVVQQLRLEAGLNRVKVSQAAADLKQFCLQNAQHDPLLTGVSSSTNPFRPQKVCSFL
Chain of UniProt P0CL80 (P0CL80 whole entry, looked up): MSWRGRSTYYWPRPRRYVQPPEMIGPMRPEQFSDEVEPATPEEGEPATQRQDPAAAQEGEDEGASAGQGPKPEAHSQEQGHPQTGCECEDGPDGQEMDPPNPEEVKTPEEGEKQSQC
Chain of UniProt Q86YM7 (Q86YM7 whole entry, looked up): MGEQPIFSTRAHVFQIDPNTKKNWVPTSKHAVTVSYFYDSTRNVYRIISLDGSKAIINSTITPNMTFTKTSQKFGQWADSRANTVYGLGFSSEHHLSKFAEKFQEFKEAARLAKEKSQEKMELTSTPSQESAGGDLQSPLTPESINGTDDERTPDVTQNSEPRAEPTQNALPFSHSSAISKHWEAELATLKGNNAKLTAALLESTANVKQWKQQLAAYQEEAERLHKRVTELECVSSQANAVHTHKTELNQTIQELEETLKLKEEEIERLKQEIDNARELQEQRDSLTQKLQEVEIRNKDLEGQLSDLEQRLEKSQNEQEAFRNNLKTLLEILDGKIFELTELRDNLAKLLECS
Chain of UniProt P49356 (P49356 whole entry, looked up): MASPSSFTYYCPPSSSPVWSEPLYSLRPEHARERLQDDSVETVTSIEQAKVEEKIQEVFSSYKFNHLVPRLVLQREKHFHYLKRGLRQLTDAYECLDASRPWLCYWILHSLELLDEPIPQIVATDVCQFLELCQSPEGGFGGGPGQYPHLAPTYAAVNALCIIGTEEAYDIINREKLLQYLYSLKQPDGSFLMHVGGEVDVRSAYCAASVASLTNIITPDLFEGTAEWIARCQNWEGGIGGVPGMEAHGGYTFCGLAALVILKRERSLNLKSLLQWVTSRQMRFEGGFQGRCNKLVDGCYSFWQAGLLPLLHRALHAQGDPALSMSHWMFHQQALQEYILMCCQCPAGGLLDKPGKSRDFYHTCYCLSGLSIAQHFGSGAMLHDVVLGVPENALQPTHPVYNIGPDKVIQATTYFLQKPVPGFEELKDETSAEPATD
Chain of UniProt P60520 (P60520 whole entry, looked up): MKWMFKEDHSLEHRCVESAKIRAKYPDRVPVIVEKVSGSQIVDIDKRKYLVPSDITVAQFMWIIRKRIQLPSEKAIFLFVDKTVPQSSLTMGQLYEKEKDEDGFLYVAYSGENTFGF

Compound in this experiment: CCCS(=O)(=O)Nc1ccc(F)c(C(=O)c2c[nH]c3ncc(-c4ccc(Cl)cc4)cc23)c1F [vemurafenib]
The experiment in a line: log2 fold change, soluble protein after heating vs DMSO (PISA); higher = thermal stabilisation; K562 cells, 10 uM, 30 min; active = over 0.2 and 3.5 SD of the protein, either way, in both replicates (recomputed). A digest of the protocol: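 K562 cells at 2×10^6 cells/mL were treated for 30 min with 10 μM compound, and aliquots were heated for 3 min over 48°C-58°C before pooling. Extraction used PBS with 0.5% NP-40 at 4°C, and soluble protein was the supernatant after 21,000xg for 90 min, measured by TMTpro 16plex LC-MS/MS with channel sums equalised. Thermal stability values, relative to control samples and from duplicates, are log2 fold changes.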
With GIGYF2 (UniProt Q6Y7W6), the log2 fold change was 0.043 (inactive). The same measure for HSPA8 (UniProt P11142): -0.008 (inactive). The same measure for FNTA (UniProt P49354): -0.045 (inactive); for HOMER1 (UniProt Q86YM7): -0.021 (inactive); for GTF2A1 (UniProt P52655): 0.005 (inactive).

Turning to GNG5 (UniProt P63218), the log2 fold change is 0.038 (inactive). The same measure for FYB1 isoform 3 (UniProt O15117): -0.009 (inactive). For GDPD1 (UniProt Q8N9F7), the log2 fold change is 0.022 (inactive).

In the case of FNTB (UniProt P49356), the log2 fold change is 0.011 (inactive). As for HECTD1 (UniProt Q9ULT8), the figure is -0.04 (inactive); as for GGA2 (UniProt Q9UJY4), 0.053 (inactive); as for GCDH (UniProt Q92947), 0 (inactive).

As to GABARAPL2 (UniProt P60520), the log2 fold change was 0.026 (inactive). On to GNB2 (UniProt P62879), for which the log2 fold change is 0.044 (inactive). As for FBXO3 (UniProt Q9UK99), the figure is -0.089 (inactive). The same measure for FKBP7 (UniProt Q9Y680): -0.031 (inactive).

For the target GALNT4 (UniProt Q8N4A0), the log2 fold change was -0.037 (inactive).

With HMOX2 (UniProt P30519), the log2 fold change was 0.034 (inactive). The same measure for ICAM1 (UniProt P05362): 0.018 (inactive); for GDI1 (UniProt P31150): 0.015 (inactive); for FANCD2 isoform 1 (UniProt Q9BXW9): 0.033 (inactive). The same measure for GBF1 (UniProt Q92538): 0.028 (inactive); for GAGE12F (UniProt P0CL80): 0.019 (inactive).

The values are drawn from the supplement of paper PMC10849652.
